Measurements: the supplement of paper PMC9844399
Where a name gives a salt, the structure may show the parent alone. A number with no mark means an inactive call.

Test system: HeLa
Test: MALAT1 nuclear FISH intensity, robust Z-score vs DMSO; higher = more nuclear MALAT1 lncRNA, active = -3 or less
Settings: 10 µM; 6 h
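Also: High-content confocal imaging of branched-DNA amplified FISH in 384-well plates, Hoechst-defined nuclei, score is well value minus plate DMSO median over DMSO robust SD, four wells per compound.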

Row | SMILES | MALAT1 nuclear FISH intensity
1 | O=C(Nc1ccccc1)N(Cc1ccc(Cl)cc1)C1CCCC1 [Pencycuron] | -0.114
2 | NC1CCc2cc(O)c(O)cc2C1 (stereo not given) | -1.61
3 | CN1[C@@H]2CC[C@H]1C[C@@H](OC(=O)C(CO)c1ccccc1)C2 (stereo not given in full) [Atropine Sulfate Monohydrate] | -0.542
4 | O=C(NCCc1ncc(C(F)(F)F)cc1Cl)c1ccccc1C(F)(F)F [Fluopyram] | -1.6
5 | C[C@H](CCC(=O)O)C[C@H](C)C[C@H](C)C(=O)/C=C(\O)[C@H](C)C[C@H](C)C/C=C/[C@@H](C)[C@@H](O)[C@@H](C)[C@@H](O)C[C@@H]1CC[C@@](C)([C@H]2CC[C@@](C)([C@@H](C)O)O2)O1 [Ionomycin, Free Acid, Streptomyces conglobatus] | -1.3
